A short description of assay [1]: antimalarial activity against Dd2 strain (AID 2302;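 active = growth inhibition above 50% at the single 2 µM test dose, taken to imply half-maximal potency below 2 µM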;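 note: 0% = DMSO untreated growth and 100% = chloroquine plus artemisinin killed control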). The following applies: P. falciparum Dd2 in RBCs, LDH growth readout, 72 h; at 2 µM; stronger effect = higher value.
Assay [2] in a line: human hepatoma cell viability loss – ATP luminescence, cytotoxicity control for P. falciparum antimalarial project, primary screen (AID 2303;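 active = inhibition above 50%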;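 note: 0% = DMSO wells and 100% = digitonin-killed cells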). The note with it: HepG2 viability, 24-48 h, at 10 µM, stronger effect = higher value.
Assay [3] addresses L-lactate dehydrogenase (Plasmodium falciparum (isolate CDC / Honduras)) (UniProt Q27743). Briefly: PfLDH activity inhibition – cell lysate, 3D7 strain, counter-screen for P. falciparum growth inhibition project (AID 2304).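 Note: 0% = vehicle and 100% = reference inhibitor.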 The note with it: P. falciparum 3D7 crude extract, LDH APAD/NBT absorbance; at 2 µM; stronger effect = higher value. For orientation: The purpose of a counterscreen is to sort out artefacts and off-target activity.

The nature of assay [4]: inhibition of 3D7 malaria parasite growth – strain 3D7 (AID 2306).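 Note: 0% = DMSO wells and 100% = chloroquine plus artemisinin control wells.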 The following applies: P. falciparum 3D7 erythrocytic growth, LDH absorbance, 72 h; at 2 µM; stronger effect = higher value.
Assay [5] concerns the target Calcium-dependent protein kinase 1 (Plasmodium falciparum (isolate 3D7)) (UniProt P62344). Briefly: PfCDPK1 kinase inhibitors, biochemical, TCAMS library (AID 1159585; cut-off not given, nearly all actives have IC50 up to about 0.98 µM;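 note: inhibitors leave more ATP so luminescence rises with inhibition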). The note with it: recombinant PfCDPK1, Kinase-Glo ATP depletion luminescence. In general terms: In Kinase-Glo more light means more ATP remaining.
Assay [6] has as its target Plasmodium falciparum protein kinase 6 (PK6, PF3D7_1337100) (UniProt Q8IDW1). Briefly: PfPK6 kinase inhibitors, biochemical, TCAMS library (AID 1159586). The following applies: recombinant PfPK6, Kinase-Glo ATP depletion luminescence.
Assay [7] concerns the target Protein kinase 7 (PK7), Plasmodium falciparum 3D7 (PF3D7_0213400) (UniProt Q7YTF7). Briefly: inhibition of Plasmodium PK7 catalytic activity – biochemical, TCAMS antimalarial set, Kinase-Glo luminescence (AID 1159587). The following applies: recombinant PfPK7, Kinase-Glo ATP depletion luminescence.
Assay [8] addresses Calcium-dependent protein kinase 4 (Plasmodium falciparum (isolate 3D7)) (UniProt Q8IBS5). Briefly: PfCDPK4 kinase inhibitors, biochemical, TCAMS library (AID 1159588; cut-off not given, nearly all actives have IC50 up to about 0.91 µM). The note with it: recombinant PfCDPK4, Kinase-Glo ATP depletion luminescence.

The record followed here is PubChem BioAssay.

Structures are written as SMILES. Values without a mark were called inactive. For part of these data: Entries with a potency or affinity are not part of this list. The source made the active and inactive calls. Unless noted, the rule behind the calls is not given here.

Sequence of Calcium-dependent protein kinase 4 (Plasmodium falciparum (isolate 3D7)) (Q8IBS5 whole entry, looked up): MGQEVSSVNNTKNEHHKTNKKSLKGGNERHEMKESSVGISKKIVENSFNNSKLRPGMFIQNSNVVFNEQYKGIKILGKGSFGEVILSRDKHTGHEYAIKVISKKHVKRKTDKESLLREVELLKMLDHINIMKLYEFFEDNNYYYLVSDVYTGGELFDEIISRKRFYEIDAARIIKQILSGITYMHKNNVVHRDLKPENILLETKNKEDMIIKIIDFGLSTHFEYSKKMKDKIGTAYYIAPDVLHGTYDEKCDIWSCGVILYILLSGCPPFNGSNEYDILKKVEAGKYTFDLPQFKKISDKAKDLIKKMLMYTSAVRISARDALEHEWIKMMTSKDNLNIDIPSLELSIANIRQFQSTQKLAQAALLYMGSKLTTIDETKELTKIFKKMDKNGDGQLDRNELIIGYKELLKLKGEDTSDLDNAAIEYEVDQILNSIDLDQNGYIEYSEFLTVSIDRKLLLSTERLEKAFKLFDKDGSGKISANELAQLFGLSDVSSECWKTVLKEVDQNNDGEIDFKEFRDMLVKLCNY
Sequence of Plasmodium falciparum protein kinase 6 (PK6, PF3D7_1337100) (Q8IDW1 1-305): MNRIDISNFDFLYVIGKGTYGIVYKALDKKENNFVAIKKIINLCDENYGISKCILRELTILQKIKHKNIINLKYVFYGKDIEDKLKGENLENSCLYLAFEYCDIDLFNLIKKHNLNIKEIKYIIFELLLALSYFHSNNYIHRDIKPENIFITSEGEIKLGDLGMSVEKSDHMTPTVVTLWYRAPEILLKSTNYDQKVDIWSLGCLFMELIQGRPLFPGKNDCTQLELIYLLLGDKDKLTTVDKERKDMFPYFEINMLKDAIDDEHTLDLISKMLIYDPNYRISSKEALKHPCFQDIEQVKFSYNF
Sequence of L-lactate dehydrogenase (Plasmodium falciparum (isolate CDC / Honduras)) (Q27743 whole entry, looked up): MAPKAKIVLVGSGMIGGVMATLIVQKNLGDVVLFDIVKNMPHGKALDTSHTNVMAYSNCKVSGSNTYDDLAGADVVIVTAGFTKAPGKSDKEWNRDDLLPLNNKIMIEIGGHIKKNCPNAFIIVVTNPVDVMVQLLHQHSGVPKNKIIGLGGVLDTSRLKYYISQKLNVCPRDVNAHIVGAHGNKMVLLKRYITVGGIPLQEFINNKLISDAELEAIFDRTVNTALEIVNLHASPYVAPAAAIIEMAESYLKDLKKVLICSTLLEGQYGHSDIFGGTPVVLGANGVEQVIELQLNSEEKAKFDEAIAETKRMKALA
Sequence of Protein kinase 7 (PK7), Plasmodium falciparum 3D7 (PF3D7_0213400) (Q7YTF7 1-343): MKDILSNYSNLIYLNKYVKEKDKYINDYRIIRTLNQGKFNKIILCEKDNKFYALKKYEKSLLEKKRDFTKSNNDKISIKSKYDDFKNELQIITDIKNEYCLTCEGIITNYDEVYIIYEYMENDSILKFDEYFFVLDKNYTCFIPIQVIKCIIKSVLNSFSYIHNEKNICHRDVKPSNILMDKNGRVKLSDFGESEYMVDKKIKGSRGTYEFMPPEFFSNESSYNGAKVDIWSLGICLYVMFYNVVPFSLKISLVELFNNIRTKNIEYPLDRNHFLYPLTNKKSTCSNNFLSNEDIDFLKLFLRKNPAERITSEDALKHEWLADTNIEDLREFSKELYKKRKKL
Sequence of Calcium-dependent protein kinase 1 (Plasmodium falciparum (isolate 3D7)) (P62344 whole entry, looked up): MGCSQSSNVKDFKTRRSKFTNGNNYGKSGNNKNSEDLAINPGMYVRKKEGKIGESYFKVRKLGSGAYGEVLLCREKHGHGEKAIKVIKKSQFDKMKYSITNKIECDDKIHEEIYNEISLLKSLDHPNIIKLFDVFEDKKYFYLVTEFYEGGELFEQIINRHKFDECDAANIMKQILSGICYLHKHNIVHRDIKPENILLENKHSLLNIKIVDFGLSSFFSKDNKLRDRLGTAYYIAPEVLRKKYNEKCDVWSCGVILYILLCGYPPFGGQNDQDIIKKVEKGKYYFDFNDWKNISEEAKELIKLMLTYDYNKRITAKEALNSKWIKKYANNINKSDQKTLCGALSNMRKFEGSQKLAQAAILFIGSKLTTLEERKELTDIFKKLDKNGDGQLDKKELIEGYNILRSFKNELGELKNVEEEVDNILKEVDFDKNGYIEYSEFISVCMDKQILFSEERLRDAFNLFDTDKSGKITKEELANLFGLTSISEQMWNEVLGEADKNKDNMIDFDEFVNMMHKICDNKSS

Broadly, the inhibition is the change of the read-out against control, counted positive when it falls. For the compound `Nc1cccc(CNCc2ccc(-c3cccc(-c4nc5ccc(C(F)(F)F)cc5[nH]4)c3)cc2)c1`, the growth inhibition in assay [1] and in assay [4] was 100% (active) throughout. Moreover, the inhibition in assay [2] was 60% (active); in assay [3] it was -2%. The result in assay [5], in assay [6], in assay [7] and in assay [8] was inactive.

Consider `COc1ccc(NC(=O)/C=C/c2cc(Br)ccc2F)cc1OCCN(C(C)C)C(C)C`, for which the growth inhibition in assay [1] was 14%; in assay [4], 100% (active). Besides, the inhibition was 22% in assay [2] and -3% in assay [3]. Also, the outcome in assay [5], in assay [6], in assay [7] and in assay [8] was inactive.

As to `O=C(/C=C/c1ccc(Cl)c(Cl)c1)NCCCCCN1CCC(NC(=O)Nc2cc(Cl)cc(Cl)c2)CC1`, the growth inhibition is 5% in assay [1] and 94% (active) in assay [4]. For the same compound, the figures for the inhibition in assay [2] and in assay [3] were 98% (active) and -8%, respectively. Also, the result in assay [5], in assay [6], in assay [7] and in assay [8] was inactive.

On to `CC(C)n1cc2c(ccc3nc(N)nc(N)c32)n1`, for which the growth inhibition in assay [1] was -2%; in assay [4] it was 92% (active). The inhibition in assay [2] was 65% (active); in assay [3], 1%. Further, the outcome in assay [5], in assay [6], in assay [7] and in assay [8] was inactive.

Consider `COc1ccc2nc3cc(Cl)ccc3c(NCCCN3CCNCC3)c2c1`, for which the growth inhibition was 74% (active) in assay [1] and 104% (active) in assay [4]. For the same compound, the inhibition in assay [2] is 18%; in assay [3], -3%. For the same compound, the result in assay [5], in assay [6], in assay [7] and in assay [8] was inactive.

In the case of `CCCC(CNCc1cccc(OC(F)(F)C(F)F)c1)CNc1cc(=O)c2ccccc2[nH]1` (stereo not drawn), the growth inhibition in assay [1] is 94% (active); in assay [4], 101% (active). Moreover, the inhibition was -1% in assay [2] and 1% in assay [3]. For the same compound, the result in assay [5], in assay [6], in assay [7] and in assay [8] was inactive.

For the compound `O=C(Nc1ccc(-c2csc(-c3nc4ccccc4[nH]3)c2)cc1)Nc1ccc(F)c(F)c1F`, the growth inhibition in assay [1] is 64% (active); in assay [4], 100% (active). The inhibition was 67% (active) in assay [2] and 2% in assay [3]. In addition, the result in assay [5], in assay [6], in assay [7] and in assay [8] was inactive.

In the case of `COc1ccc(O)c(Cc2cnc3nc(N)[nH]c(=O)c3c2C)c1`, the growth inhibition in assay [1] is 6%; in assay [4], 96% (active). The inhibition in assay [2] is 30%; in assay [3], -5%. Further, the outcome in assay [5], in assay [6], in assay [7] and in assay [8] was inactive.

`CN(C)CCCNc1nccc(N(C)c2ccc(NC(=O)Nc3cc(C(F)(F)F)ccc3F)cc2)n1`: the growth inhibition in assay [1] was 25%; in assay [4], 93% (active). In addition, the inhibition in assay [2] is 97% (active); in assay [3] it was 2%. Moreover, the result in assay [5], in assay [6], in assay [7] and in assay [8] was inactive.

On to `Cc1ccc(Cn2nc(N3CCNCC3)ccc2=O)cc1NC(=O)Nc1ccc(-c2ccccc2)cc1`, for which the results for the growth inhibition in assay [1] and in assay [4] were 20% and 94% (active), respectively. For the same compound, the inhibition in assay [2] was 46%; in assay [3], -1%. Besides, the result in assay [5], in assay [6], in assay [7] and in assay [8] was inactive.

Regarding `C(=NNc1ccnc2ccccc12)c1ccncc1`, the values for the growth inhibition in assay [1] and in assay [4] were 27% and 95% (active), respectively. Besides, the inhibition was 7% in assay [2] and -2% in assay [3]. Moreover, the outcome in assay [5], in assay [6], in assay [7] and in assay [8] was inactive.

`CN(Cc1ccc(NC(=O)NC2CCN(C(=O)/C=C/c3ccc(Cl)c(Cl)c3)CC2)cc1)C1CCOCC1`: the growth inhibition is 14% in assay [1] and 96% (active) in assay [4]. In addition, the inhibition in assay [2] was 9%; in assay [3], 5%. Moreover, the outcome in assay [5], in assay [6], in assay [7] and in assay [8] was inactive.

Consider `C=C1C[C@@H](n2cnc3c(NC(=O)c4ccccc4)ncnc32)[C@@H](F)[C@@H]1OC(c1ccccc1)(c1ccccc1)c1ccccc1`, for which the results for the growth inhibition in assay [1] and in assay [4] were 97% (active) and 98% (active), respectively. Besides, the figures for the inhibition in assay [2] and in assay [3] were 16% and -5%, respectively. Also, the result in assay [5], in assay [6], in assay [7] and in assay [8] was inactive.

As for `CCN1CCC(N(Cc2ccc(-c3ccc(Cl)cc3)cc2)C(=O)Cn2c(CCc3cccc(F)c3F)cc(=O)c3ccccc32)CC1`, the growth inhibition in assay [1] is 95% (active); in assay [4], 99% (active). In addition, the inhibition in assay [2] is 100% (active); in assay [3] it was -7%. In addition, the outcome in assay [5], in assay [6], in assay [7] and in assay [8] was inactive.

For `O=C(NC1CCCc2ccccc21)C1CCCN(C(=O)c2ccc(O)c(-c3ccc(Cl)c(Cl)c3)c2)C1` (stereo not drawn), the growth inhibition is 54% (active) in assay [1] and 88% (active) in assay [4]. Also, the figures for the inhibition in assay [2] and in assay [3] were -3% and -8%, respectively. The outcome in assay [5], in assay [6], in assay [7] and in assay [8] was inactive.

As to `CCOc1cc(NCCSCc2nc[nH]c2C)nc2ccccc12`, the growth inhibition in assay [1] is 10%; in assay [4] it was 92% (active). Further, the figures for the inhibition in assay [2] and in assay [3] were 4% and 1%, respectively. The outcome in assay [5], in assay [6], in assay [7] and in assay [8] was inactive.

As to `O=C(/C=C/c1ccc(Cl)c(Cl)c1)NC1CCC(CN2CCC(c3nc4ccc(O)cc4[nH]3)CC2)CC1` (stereo not drawn), the results for the growth inhibition in assay [1] and in assay [4] were 84% (active) and 101% (active), respectively. Also, the inhibition in assay [2] is 41%; in assay [3] it was -6%. Moreover, the result in assay [5], in assay [6], in assay [7] and in assay [8] was inactive.

As to `Cc1ccc(F)cc1S(=O)(=O)NCC(C)c1ccc(NC(=O)Nc2cccc(F)c2)cc1` (stereo not drawn), the growth inhibition in assay [1] was 5%; in assay [4] it was 95% (active). Besides, the inhibition in assay [2] was 20%; in assay [3], 2%. Further, the outcome in assay [5], in assay [6], in assay [7] and in assay [8] was inactive.

In the case of `CCNC(=O)N1CCN(c2nc(-c3ccccc3)nc(COC)c2Cc2ccc(C)cc2)CC1`, the growth inhibition in assay [1] is 94% (active); in assay [4], 95% (active). Moreover, the inhibition in assay [2] was 27%; in assay [3], 0%. For the same compound, the result in assay [5], in assay [6], in assay [7] and in assay [8] was inactive.

In the case of `OC1(c2ccccc2)CCN(Cc2cccc(-c3c[nH]c4nc(NC5CCCC5)ncc34)c2)C1` (stereo not drawn), the growth inhibition is 31% in assay [1] and 92% (active) in assay [4]. Further, the inhibition in assay [2] was 42%; in assay [3], -1%. Moreover, the result in assay [5], in assay [6], in assay [7] and in assay [8] was inactive.

`OC(COc1ccccc1-c1nc2ccccc2o1)CN1CCCN(CCc2ccccc2)CC1` (stereo not drawn): the figures for the growth inhibition in assay [1] and in assay [4] were 2% and 97% (active), respectively. In addition, the values for the inhibition in assay [2] and in assay [3] were 39% and -5%, respectively. The outcome in assay [5], in assay [6], in assay [7] and in assay [8] was inactive.
